# Shown are actives, neighbours in structure and some others; about 1.3% of the full set was active somewhere.
# TRPML1 inh = inhibitors of human TRPML1 channel | TRPML1-inducible cells, Ca2+ dye fluorescence, FDSS; active compounds read low; inhibition of EC80 agonist-evoked calcium signal | activity change, negative = inhibition, % (concentration not given with the values) | actives 0.02% (n = 390,000); in the data active = activity change below about -50%; inconclusive = between about -30% and that limit;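 note: stimulus is agonist 54-4 at its EC80 concentration; % is set by controls: 0 for no effect and ±100 for the full control effect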
#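 TRPML1-DL cells, Tet-induced overnight (~16 h, 37 °C) at 1,500 cells/well, were loaded with Ca8 no-wash dye plus quencher for 45-90 min at room temperature. Compounds were pinned during FDSS kinetic reading; agonist 54-4 at EC80 (4 uM final) then added.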
# TRPML1 agonist = human mucolipin-1 channel agonism; TRPML1-expressing cells, Ca2+ dye fluorescence, FDSS; activation, % (no concentration beside the values); actives 0.12% (n = 410,000); Q9GZU1; in the data active = activation above about 50%; inconclusive = mostly about 30% to 49%; note: 0% is about no effect
#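 Calcium fluorescence on an FDSS kinetic reader gave the read-out. Tet-induced TRPML1-DL cells were plated overnight, dye-loaded (Ca8 with quencher, 45-90 min, room temperature, dark), then read 110 s after compound addition, and again 110 s after 4uM final 54-4 (EC80).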
# TRPV1 potentiator = human TRPV1 potentiation; Q8NER1; potentiation, % at 8.33 µM; TRPV1-expressing cells, Fluo-8 calcium influx, capsaicin EC20 potentiation; actives 0.02% (n = 320,000); in the data active = potentiation above about 80%; inconclusive = between about 30% and that limit; note: 0% is about no effect
# Target sequence (Q8NER1 whole entry, looked up): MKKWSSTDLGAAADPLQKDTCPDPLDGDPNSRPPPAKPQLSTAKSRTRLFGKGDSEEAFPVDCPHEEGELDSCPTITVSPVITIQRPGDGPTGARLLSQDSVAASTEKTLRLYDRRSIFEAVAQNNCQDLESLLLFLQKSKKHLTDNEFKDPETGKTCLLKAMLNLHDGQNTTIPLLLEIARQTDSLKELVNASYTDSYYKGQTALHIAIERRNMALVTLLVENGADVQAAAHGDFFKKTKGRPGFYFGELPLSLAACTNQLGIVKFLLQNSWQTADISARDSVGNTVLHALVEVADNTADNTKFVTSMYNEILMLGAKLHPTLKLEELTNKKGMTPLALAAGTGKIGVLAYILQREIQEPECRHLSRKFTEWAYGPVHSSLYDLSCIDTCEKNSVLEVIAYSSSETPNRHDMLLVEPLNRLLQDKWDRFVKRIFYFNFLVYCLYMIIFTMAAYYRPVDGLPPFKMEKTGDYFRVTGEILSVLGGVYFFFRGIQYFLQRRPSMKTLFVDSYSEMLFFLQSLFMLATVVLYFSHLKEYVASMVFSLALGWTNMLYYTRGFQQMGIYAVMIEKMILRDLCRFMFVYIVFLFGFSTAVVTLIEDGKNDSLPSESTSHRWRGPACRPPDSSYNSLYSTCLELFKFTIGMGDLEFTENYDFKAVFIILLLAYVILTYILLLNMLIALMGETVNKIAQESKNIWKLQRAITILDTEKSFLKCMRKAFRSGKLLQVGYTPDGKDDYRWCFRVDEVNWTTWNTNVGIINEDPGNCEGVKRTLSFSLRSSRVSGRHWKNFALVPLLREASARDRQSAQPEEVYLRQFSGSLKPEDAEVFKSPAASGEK
#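 Fluo-8 calcium influx in TRPV1-expressing cells, kinetic read (ex 480/em 520 nm). Compound added and read 3 min for agonist activity, followed by capsaicin at EC20 final and 2 min further read for enhancement.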
# TRPV1 agonist = activates the human vanilloid receptor TRPV1; AID 540275; actives 0.19% (n = 320,000); TRPV1-expressing cells, Fluo-8 calcium influx, agonist mode; activation, % at 8.33 µM; Q8NER1; in the data active = activation above about 80%; inconclusive = between about 30% and that limit; note: 0% is about no effect
#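 Fluo-8 calcium influx in TRPV1-expressing cells, kinetic read (ex 480/em 520 nm). Compound added and read 3 min for agonist activity, followed by capsaicin at EC20 final and 2 min further read for enhancement.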
# hERG WT inh = KCNH2 (human, wildtype) channel inhibition; Q12809; U2OS, BacMam KCNH2, thallium flux FluxOr; active compounds read low; activity change, % at 1.84 µM; actives 0.37% (n = 340,000); AID 720551;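 active = maximum activity change below -70%; inconclusive = maximum activity change between -70% and -50%; inactive = maximum activity change above -50%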; note: % is set by controls: 0 for no effect and ±100 for the full control effect
#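 U2OS cells transduced with wild-type KCNH2 virus are loaded with FluxOr dye for 45 min, and thallium flux is measured in kinetic reads before and after stimulation buffer. Rate constants are normalized to DMSO controls.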
# KCNH2 3.1 block = KCNH2 3.1 (human) potassium channel inhibition | U2OS KCNH2 3.1, thallium flux FluxOr; active compounds read low | activity change, % (tested at about 1.8 µM) | actives 0.95% (n = 340,000) | AID 720553;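 active = maximum activity change below -70%; inconclusive = maximum activity change from -70% to -50%; inactive = maximum activity change above -50%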;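 note: thallium influx rate constant from kinetic fluorescence after stimulation buffer; % is set by controls: 0 for no effect and ±100 for the full control effect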
#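 Normalized rate constant (relative to positive and negative DMSO controls) derived from a 2 min kinetic fluorescence read after stimulation; U2OS cells expressing the 3.1 isoform via virus at 1.77 x 10^8 /mL.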
# An asterisk follows results filed as active; ? = inconclusive; . = not tested or not shown.
SMILES,TRPML1 inh,TRPML1 agonist,TRPV1 potentiator,TRPV1 agonist,hERG WT inh,KCNH2 3.1 block
N#Cc1cc(-c2ccc(Cl)cc2)cnc1Sc1ccccc1,70,4,.,.,8,-79*
COc1cc(NS(=O)(=O)c2cnc(N)nc2)cc(OC)c1,1,0,.,.,.,.
Cc1ccc(C(=O)Nc2ccccc2C(=O)O)cc1S(=O)(=O)NC1CCCCC1,12,0,-2,-4,7,-71*
O=C(/C=C/c1ccccc1)N1CCN(C(=O)c2ccco2)CC1,19,1,-3,1,1,-96*
Cn1c2ccccc2c(=O)c2cc(C#Cc3ccccn3)ccc21,3,3,5,2,.,.
O=C(NC1CCCCC1NC(=O)c1cccs1)c1cccs1 (configuration not stated),4,1,-2,1,-3,8
Cc1ccc(C(=O)c2oc3ccccc3c2NC(=O)c2nc(S(C)(=O)=O)ncc2Cl)cc1F,18,0,.,.,.,.
Cc1ccc2c(/C=C/c3c[nH]c4ccccc34)ccnc2c1C,.,12,.,.,.,.
O=c1[nH]nc(-c2ccc(F)cc2)cc1Cc1ccccn1,-2,-1,-17,?,-1,13
COc1ccc(NC(=O)C2CCN(C(=O)[C@@H]3Cc4ccccc4CN3)CC2)cc1,2,0,-23,-4,16,-114*
Cn1c(=O)c(NCCO)c2c3c(cccc31)C(=O)c1ccccc1-2,-4,93*,.,.,-28,5
CCOC(=O)c1cc(-c2ccc(OC)cc2)n(CCC(=O)NC2CCC(C)CC2)c1C (configuration not stated),43,3,.,.,.,.
COc1ccc(CCNC(=O)c2cccs2)cc1OC,20,0,0,2,2,-21
Cc1ccccc1NCC(=O)N/N=C/c1ccc([N+](=O)[O-])cc1,-16,0,-5,8,-12,-112*
O=C1CSC(=S)N1/N=C/c1cc(Br)c(O)c(Br)c1,-13,59*,-11,?,-2,-11
CNC(=O)NC(=O)C(C)OC(=O)c1cc2c(s1)CCCCC2 (configuration not stated),-2,3,-5,?,-5,-98*
O=C(/C=C/c1ccccc1)NC(=S)Nc1ccc(CN2CCOCC2)cc1,-2,1,-2,-1,0,-85*
CSc1nnnn1CCn1nnnc1SC,89,0,-1,0,-243*,-9
COc1ccccc1N1N=C(c2ccc([N+](=O)[O-])cc2)CC1c1ccccc1 (configuration not stated),-16,69*,9,6,-42,?
CCCCCCCn1c(=N)n(CC(O)c2ccco2)c2ccccc21 (configuration not stated),51,0,24,0,-38,-106*
Cc1ccc2ccc3cc(C(=O)N4CCN(c5ccccc5)CC4)nc3c2[nH]1,-12,2,.,.,.,.
COc1cc(CNc2ccc3[nH]c(=O)[nH]c3c2)ccc1OCc1ccccc1F,-4,1,-10,?,-9,-17
O=C(NCCCn1ccnc1)/C(=C\c1ccc(Br)cc1)NC(=O)c1ccccc1F,12,0,-3,6,-129*,-111*
O=C(NCCCn1ccnc1)/C(=C\c1cccnc1)NC(=O)c1ccccc1F,-3,0,7,1,-3,-6
COc1ccc(OC)c(NC(=O)C(Sc2ccccc2)c2ccccc2)c1 (configuration not stated),-52*,3,-6,-1,-2,-25
SMILES,TRPML1 inh,TRPML1 agonist,TRPV1 potentiator,TRPV1 agonist,hERG WT inh,KCNH2 3.1 block
Cc1ccc(-n2cccn2)c(CN2CCCC(C(=O)c3sccc3C)C2)c1 (configuration not stated),30,2,-1,0,8,1
CCOc1ccc2nc(Cl)c(C3CC(c4ccc(OC)cc4)=NN3S(C)(=O)=O)cc2c1 (configuration not stated),3,1,.,.,.,.
O=C(c1cccc(C(F)(F)F)c1)C1CCCN(Cc2cccn2-c2ncccn2)C1 (configuration not stated),19,1,9,7,-72*,-9
COc1ccccc1OCc1ccc(C(=O)Nc2cc(OC)c(OC)c(OC)c2)o1,19,0,?,-1,-129*,14
CCOc1ccc(CCNC(=O)c2ccc(-c3nc(COc4ccc(C)cc4)c(C)o3)cc2)cc1,9,0,.,.,.,.
COc1cc(CNc2ccc3[nH]c(=O)[nH]c3c2)ccc1OCc1c(F)cccc1Cl,-26,0,-9,90*,2,2
CC(C)c1ccc(Cn2cnc3c(cnn3C(C)(C)C)c2=O)cc1,9,2,.,.,.,.
COC(=O)[C@@]12CCCN1[C@H](c1ccc(-c3cccc(Cl)c3)c(OC)c1)[C@H]1C(=O)N(C)C(=O)[C@H]12,33,0,-17,17,-1,-100*
CC(=O)c1ccc(N2CCN(C(=O)Nc3ccc(C)cc3)CC2)cc1,-24,2,0,94*,-9,0
CCc1ccc(NC(=O)CSc2nc3ncccc3[nH]2)cc1,9,-1,.,.,.,.
Cc1cc2n(n1)CCC(=O)N2Cc1ccc(C(=O)Nc2ccc(F)cc2F)cc1,?,0,.,.,.,.
Cc1cc(C)cc(NC(=O)COC(=O)CCCC2=NS(=O)(=O)c3ccccc3N2)c1,0,0,26,-4,-110*,1
O=C(NCCCn1ccnc1)Nc1ccc(Cl)c(Cl)c1,2,0,12,2,2,-24
Cc1oc(-c2cccs2)nc1CS(=O)CC(=O)NCCc1ccccc1 (configuration not stated),3,0,-8,87*,-1,8
Cc1cc(O)ccc1C1(c2ccc(O)cc2C)OC(=O)c2ccccc21,22,0,15,2,5,6
S=c1[nH]nc(-c2ccccn2)n1/N=C/c1ccc(Br)s1,-30,78*,5,-1,-1,-9
O=c1cc(-c2cccc(F)c2)[nH]c2ccccc12,2,-1,3,1,2,-71*
Cc1nc(Nc2cccc(O)c2)c2oc3ccccc3c2n1,11,5,-29,15,-3,5
O=C(/C=C/c1ccccc1)Nc1ccc(N2CCCCC2)cc1,1,0,1,?,19,-81*
N#C/C(=C/c1ccc(Br)s1)C(=O)NCCc1c[nH]c2ccccc12,-13,0,9,5,-74*,-7

# From PubChem BioAssay
